Experimental data reported in PubChem BioAssay (Tox21).
Records with an inconclusive call do not appear. Where a call stands in place of a potency, no number is given. Active and inactive are the calls of the source. Calls follow the shape of the dose curve; as a rule, active = well fitted curve in the direction sought with a large enough effect in the repeat runs; inconclusive = weak or mixed curves; inactive = no such curve, though single readings can be large; an effect the other way counts as inactive or inconclusive.

Assay: qHTS assay to identify small molecule agonists of the RXR signaling pathway - cell viability counter screen (AID 1159529); also: nearly all actives have a fitted effect of over 50% in size
Settings: RXR-alpha-bla HEK293T viability, CellTiter-Glo, 16 h; series mostly up to 76.8 µM
How it was run: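 RXR-alpha-UAS-bla HEK 293T cells in medium with 2% charcoal-stripped FBS were pre-incubated 5 hr, then compound-treated 16 hr at 37 C. Viability was read by CellTiter-Glo luminescence in the same wells as the beta-lactamase assay, with tetraoctyl ammonium bromide as positive control.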

| Structure (SMILES) | Potency | activity change, negative = cytotoxicity |
| --- | --- | --- |
| CCC(=O)c1ccccc1 | inactive |  |
| CNC(=O)N(C)c1nc2ccccc2s1 | inactive |  |
| COC(=O)C(C)Oc1ccc(Oc2ccc(Cl)cc2Cl)cc1 (stereo not drawn) | inactive |  |
| Clc1ccccc1N1CCNCC1 | inactive |  |
| Fc1cc(Br)ccc1CBr | inactive |  |
| CN/C(=N\[N+](=O)[O-])NCC1CCOC1 (stereo not drawn) | inactive |  |
| CC(C1CC1)C(O)(Cn1cncn1)c1ccc(Cl)cc1 (stereo not drawn) | inactive |  |
| C[N+](=O)[O-] | inactive |  |
| CSc1ccc(C(=O)C(C)(C)N2CCOCC2)cc1 | inactive |  |
| O=C(Oc1ccc(Br)cc1)N1CCN2CCC1CC2 | inactive |  |
| COc1cc(OC)nc(NC(=O)NS(=O)(=O)c2ncccc2OCC(F)(F)F)n1 | inactive |  |
| CCS(=O)(=O)CCSP(=O)(OC)OC | inactive |  |
| O=C1CN2CCOC2(c2ccccc2Cl)c2cc(Cl)ccc2N1 (stereo not drawn) | inactive |  |
| O=[N+]([O-])c1ccc(CBr)cc1 | inactive |  |
| Cc1cccc(C#N)c1 | inactive |  |
| CC1=C(C(=O)O)N2C(=O)[C@@H](N)[C@H]2SC1 |  | 1.45% [at 15.8 µM] (inactive) |
| CC1=C(C(=O)Nc2ccccc2)S(=O)(=O)CCO1 | inactive |  |
| CC(=O)C(Cl)Cl | inactive |  |
| CSc1nc(N=[N+]=[N-])nc(NC(C)C)n1 | inactive |  |
| N#CCNCC#N | inactive |  |
| [O]=[Cd] | inactive |  |
| O=CNC(N1CCN(C(NC=O)C(Cl)(Cl)Cl)CC1)C(Cl)(Cl)Cl (stereo not drawn) | inactive |  |
| CCC(C)(C)c1cc(-n2nc3ccccc3n2)c(O)c(C(C)(C)CC)c1 | inactive |  |
| CCN(Cc1ccc(Cl)nc1)/C(=C/[N+](=O)[O-])NC | inactive |  |
| Cc1cc(C)c(C(=O)P(=O)(C(=O)c2c(C)cc(C)cc2C)c2ccccc2)c(C)c1 | inactive |  |

Assay: qHTS assay to identify small molecule antagonists of the retinoid acid receptor (RAR) signaling pathway - cell viability counter screen (AID 1159551); also: nearly all actives have a fitted effect of over 35% in size
Settings: C3RL4 cells viability, ATP luminescence (CellTiter-Glo), 6 h; series mostly up to 92.4 µM
How it was run: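 Measured by luminescent ATP detection, viability reflects C3RL4 cells treated 6 h at 37 C with test chemicals in the presence of 1 uM (final) retinol.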

| Structure (SMILES) | Potency | activity change, negative = cytotoxicity |
| --- | --- | --- |
| CCC(=O)c1ccccc1 | inactive |  |
| CNC(=O)N(C)c1nc2ccccc2s1 | inactive |  |
| COc1ccc(C(=O)N2CCCC2=O)cc1 | inactive |  |
| COC(=O)C(C)Oc1ccc(Oc2ccc(Cl)cc2Cl)cc1 (stereo not drawn) | inactive |  |
| Clc1ccccc1N1CCNCC1 | inactive |  |
| Fc1cc(Br)ccc1CBr | inactive |  |
| CN/C(=N\[N+](=O)[O-])NCC1CCOC1 (stereo not drawn) | inactive |  |
| CC(C1CC1)C(O)(Cn1cncn1)c1ccc(Cl)cc1 (stereo not drawn) | inactive |  |
| C[N+](=O)[O-] | inactive |  |
| CSc1ccc(C(=O)C(C)(C)N2CCOCC2)cc1 | inactive |  |
| O=C(Oc1ccc(Br)cc1)N1CCN2CCC1CC2 | inactive |  |
| COc1cc(OC)nc(NC(=O)NS(=O)(=O)c2ncccc2OCC(F)(F)F)n1 | inactive |  |
| CCS(=O)(=O)CCSP(=O)(OC)OC | inactive |  |
| O=C1CN2CCOC2(c2ccccc2Cl)c2cc(Cl)ccc2N1 (stereo not drawn) | inactive |  |
| O=[N+]([O-])c1ccc(CBr)cc1 | inactive |  |
| CC1=NNC(=O)N(/N=C/c2cccnc2)C1 | inactive |  |
| Cc1cccc(C#N)c1 | inactive |  |
| C(CCOCC1CO1)COCC1CO1 (stereo not drawn) | inactive |  |

| Structure (SMILES) | Potency | activity change, negative = cytotoxicity |
| --- | --- | --- |
| CC1=C(C(=O)O)N2C(=O)[C@@H](N)[C@H]2SC1 |  | -0.0172% [at 19 µM] (inactive) |
| CC1(C(=O)Nc2ccc(O)c(Cl)c2Cl)CCCCC1 | inactive |  |
| CC1=C(C(=O)Nc2ccccc2)S(=O)(=O)CCO1 | inactive |  |
| CC(C)CC#N | inactive |  |
| CCOP(=O)(OCC)OP(=O)(OCC)OCC | inactive |  |
| CC(=O)C(Cl)Cl | inactive |  |
| CSc1nc(N=[N+]=[N-])nc(NC(C)C)n1 | inactive |  |
| c1cc2c(c(N3CCNCC3)c1)OCCO2 | inactive |  |
| CC(C(O)c1ccccc1)N(C)C/C=C/c1ccccc1 (stereo not drawn) | inactive |  |
| N#CCNCC#N | inactive |  |
| Clc1cccc(N2CCNCC2)c1 | inactive |  |
| [O]=[Cd] | inactive |  |
| Nc1n[nH]c(N)n1 | inactive |  |
| O=CNC(N1CCN(C(NC=O)C(Cl)(Cl)Cl)CC1)C(Cl)(Cl)Cl (stereo not drawn) | inactive |  |
| CCC(C)(C)c1cc(-n2nc3ccccc3n2)c(O)c(C(C)(C)CC)c1 | inactive |  |
| CCN(Cc1ccc(Cl)nc1)/C(=C/[N+](=O)[O-])NC | inactive |  |
| CCC(Cl)[N+](=O)[O-] (stereo not drawn) | inactive |  |
| Cc1cc(C)c(C(=O)P(=O)(C(=O)c2c(C)cc(C)cc2C)c2ccccc2)c(C)c1 | inactive |  |

Assay: qHTS assay to identify small molecule antagonists of the retinoic acid receptor (RAR) signaling pathway (AID 1159552; also: nearly all actives have a fitted effect of over 50% in size)
Settings: C3RL4 RARE luciferase reporter, retinol-stimulated, 6 h; series mostly up to 92.4 µM
How it was run: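 Retinol signaling pathway inhibitors screened in C3RL4 RARE-luciferase reporter cells seeded overnight at 37 C, then compounds added with 1 uM (final) retinol as pathway substrate. After 6 hr at 37 C, luciferase luminescence read after 30 min at room temperature.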

| Structure (SMILES) | Potency |
| --- | --- |
| CNC(=O)N(C)c1nc2ccccc2s1 | inactive |
| COC(=O)C(C)Oc1ccc(Oc2ccc(Cl)cc2Cl)cc1 (stereo not drawn) | inactive |
| Clc1ccccc1N1CCNCC1 | inactive |
| CC(C1CC1)C(O)(Cn1cncn1)c1ccc(Cl)cc1 (stereo not drawn) | inactive |
| Nc1c(Br)cc([N+](=O)[O-])cc1[N+](=O)[O-] | inactive |
| CSc1ccc(C(=O)C(C)(C)N2CCOCC2)cc1 | inactive |
| O=C(Oc1ccc(Br)cc1)N1CCN2CCC1CC2 | inactive |
| CCS(=O)(=O)CCSP(=O)(OC)OC | inactive |
| O=C1CN2CCOC2(c2ccccc2Cl)c2cc(Cl)ccc2N1 (stereo not drawn) | inactive |
| O=[N+]([O-])c1ccc(CBr)cc1 | inactive |
| CC1=NNC(=O)N(/N=C/c2cccnc2)C1 | inactive |
| C(CCOCC1CO1)COCC1CO1 (stereo not drawn) | inactive |
| CC(C)CC#N | inactive |
| c1cc2c(c(N3CCNCC3)c1)OCCO2 | inactive |
| CC(C(O)c1ccccc1)N(C)C/C=C/c1ccccc1 (stereo not drawn) | inactive |
| Clc1cccc(N2CCNCC2)c1 | inactive |
| Cc1cc(C)c(C(=O)P(=O)(C(=O)c2c(C)cc(C)cc2C)c2ccccc2)c(C)c1 | inactive |
